Compound activity (PubChem BioAssay)
In the library only some 2.9% were active in any assay of this set; here they are far more common.
PAFAH2 FP inh: PAFAH2 (human) inhibition. inhibition, % at 3.39 µM. AID 492956. recombinant PAFAH2, FP-rhodamine activity probe, fluorescence polarization. Q99487. actives 0.99% (n = 340,000);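 active means inhibition above the mean over all tested compounds plus 3 SD, cut at about 30% in these data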;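 further: inhibitors block probe labeling of enzyme so polarization drops; 0% = enzyme with DMSO and 100% = wells lacking PAFAH2 protein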
PAFAH1B3 inh: blocks human PAF acetylhydrolase 1B catalytic subunit 3 | Q15102 | recombinant PAFAH1B3, FP-rhodamine probe, fluorescence polarization | inhibition, % at 3.39 µM | actives 0.28% (n = 340,000) | AID 492972;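 active means inhibition above the screen-wide average of all tested compounds plus 3 SD, cut at about 25% in these data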;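 further: 0% = enzyme with DMSO only and 100% = wells lacking PAFAH1B3 protein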
Target sequence (Q15102 whole entry, looked up): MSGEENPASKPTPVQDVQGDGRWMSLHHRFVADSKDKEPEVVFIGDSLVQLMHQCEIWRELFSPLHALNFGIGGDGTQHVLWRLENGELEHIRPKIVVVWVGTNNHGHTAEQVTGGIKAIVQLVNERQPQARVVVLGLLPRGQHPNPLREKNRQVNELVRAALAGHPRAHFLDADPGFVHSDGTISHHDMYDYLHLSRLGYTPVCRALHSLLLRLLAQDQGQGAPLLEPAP
pPAFAH FP inh: inhibitors of human plasma PAF acetylhydrolase (pPAFAH); recombinant pPAFAH, FP-rhodamine probe fluorescence polarization; actives 1.5% (n = 330,000); inhibition, % at 3.39 µM;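 active means inhibition above the mean inhibition across the screen plus 3 SD, cut at about 25% in these data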;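 further: inhibitors block binding of the rhodamine activity-based probe so polarization drops; 0% = enzyme with DMSO and 100% = wells lacking pPAFAH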
ZTA counter: counter-screen for EBNA-1 inhibitors: inhibitors of Epstein-Barr virus ZTA. actives 0.15% (n = 320,000). AID 2234. P03206. ZTA-DNA binding, fluorescence polarization. inhibition, % at 11 µM; in the data active means inhibition above about 33%
PAFAH1B2 FP inh: PAFAH1B2 (human) inhibition; recombinant PAFAH1B2, FP-rhodamine activity probe, fluorescence polarization; inhibition, % at 3.39 µM; actives 1.2% (n = 340,000); AID 492953;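 active means inhibition above the mean of all tested compounds plus 3 SD, cut at about 24% in these data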;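 further: 0% = enzyme with DMSO and 100% = wells lacking PAFAH1B2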
Target sequence (P68402 whole entry, looked up): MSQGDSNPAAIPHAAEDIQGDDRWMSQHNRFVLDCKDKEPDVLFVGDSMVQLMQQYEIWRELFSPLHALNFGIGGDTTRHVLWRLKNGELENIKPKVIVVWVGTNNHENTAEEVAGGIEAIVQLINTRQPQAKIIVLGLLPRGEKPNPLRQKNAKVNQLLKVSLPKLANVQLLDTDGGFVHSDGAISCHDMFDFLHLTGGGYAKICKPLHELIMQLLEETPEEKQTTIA
EBNA-1 inh: blocks EBNA-1 binding to DNA; AID 1950; actives 0.34% (n = 300,000); EBNA-1 DNA binding, fluorescence polarization; inhibition, % at 14.8 µM; in the data active means inhibition above about 28%
The depositor's hits bear a star; . = no result shown; + = active, no number.

SMILES	PAFAH2 FP inh	PAFAH1B3 inh	pPAFAH FP inh	ZTA counter	PAFAH1B2 FP inh	EBNA-1 inh
Nc1ccc(N2CCN(C(=O)c3cccs3)CC2)cc1	8	4	32*	12	1	0
O=C(Cc1ccc([N+](=O)[O-])cc1)c1ccccc1	3	8	.	.	3	.
O=C(CN1C(=O)c2cccnc2Oc2ccc(Cl)cc21)Nc1ccccc1F	-9	-1	-8	4	0	-12
O=C(C(Cl)Cl)N1CCN(Cc2ccccc2)CC1	1	4	0	4	2	-9
CCOC(=O)/C=c1\s/c(=C\c2ccc(C)cc2)c(=O)n1CC(=O)NCc1ccco1	-31	-11	-1	11	-8	45*
O=[N+]([O-])c1ccc(N=Nc2ccc(O)cc2O)cc1	8	6	4	6	-2	1
Cc1cnc(SCc2ccc(Cl)cc2Cl)[nH]c1=O	5	11	6	2	27*	9
COc1ccc(OC)c2[nH]c(C(=O)N/N=C/c3ccccc3O)cc12	30*	42*	19	-7	34*	-14
Cc1ccc(N=C2NC(=O)/C(=C/c3cccn3C)S2)cc1C	.	.	17	-1	.	-7
O=[N+]([O-])c1cccc(CSc2nnc(Cc3ccccc3)n2-c2ccc(F)cc2)c1	1	1	10	11	2	5
Cc1ccc(S(=O)(=O)NC(=O)Nc2ccc(N(C)C)cc2)cc1	0	7	25*	+	6	+
O=C(O)CCCCCCCCCCCc1ccccc1	16	10	25*	7	55*	-3
COc1ccc(OC)c(/C=N/NC(=O)c2cc3c(OC)cccc3[nH]2)c1	4	12	25*	-6	13	17
Cc1ccc(C)c(OCc2cc(C(=O)N3CC[C@@H]4CCCC[C@H]4C3)no2)c1	-2	5	-1	5	4	4
CN(C(=O)COC(=O)c1ccc(S(=O)(=O)N2CCOCC2)cc1)c1ccccc1	5	-5	1	.	5	.
CC1=CC(C2CC(=O)N(c3ccc(C)cc3)C2=O)CC2C(=O)N(c3ccc(C)cc3)C(=O)C12 (configuration not stated)	3	8	3	7	1	8
COc1cc(C(=O)OCC(=O)Nc2ccc(N3CCOCC3)cc2)ccc1OCC(C)C	15	5	5	-1	-2	0
Cc1cccc(NS(=O)(=O)c2cc3c(cc2C)NC(=O)CO3)c1	3	-2	2	-19	-2	-19
CCN(C(=O)CSc1cc(-c2ccccc2)c2ccc(OC)cc2n1)C1CCS(=O)(=O)C1 (configuration not stated)	-4	10	26*	-3	3	-2
O=[N+]([O-])c1ccc2c(c1)C(N1CCOCC1)/C(=C/COc1ccc(Cl)cc1Cl)O2 (configuration not stated)	9	0	7	1	24*	1
O=C(COC(=O)c1ccc2ccccc2n1)Nc1ncc(C(F)(F)F)cc1Cl	9	2	26*	4	-2	2
CCN1CCc2c(OCC(=O)N3CCCCC3)cccc2C1=O	6	4	-1	3	3	-3
CN(C)S(=O)(=O)c1ccc(N2CCCC2)c(C(=O)NCC2CCCCC2)c1	0	5	28*	9	3	2
O=C(O)c1cc(S(=O)(=O)Nc2cccc(S(=O)(=O)N3CCCC3)c2)ccc1Cl	-1	-2	.	.	4	.
Cc1ccc(NC(=O)C(=O)NCC2OCCc3ccccc32)cc1 (configuration not stated)	0	-2	-5	6	5	-7
SMILES	PAFAH2 FP inh	PAFAH1B3 inh	pPAFAH FP inh	ZTA counter	PAFAH1B2 FP inh	EBNA-1 inh
CC(C)(C)c1sc(N)nc1-c1ccccc1	-9	4	9	-9	27*	-1
Nn1c(SCC(=O)N2CCN(S(=O)(=O)c3ccc(Cl)cc3)CC2)nnc1-c1cccs1	4	-1	31*	3	23	-4
Nc1ncc(Br)cc1S(=O)(=O)Nc1cc(C(F)(F)F)cc(C(F)(F)F)c1	3	6	13	1	26*	-14
O=C(c1ccc(Cl)c(S(=O)(=O)N2CCOCC2)c1)N1CCc2ccccc2C1	4	2	6	.	6	.
O=C(Nc1ccc2oc(-c3ccncc3)nc2c1)c1ccc2c(c1)OCCO2	-1	10	-5	21	0	1
Cc1ccc(Nc2cnn(C34CC5CC(CC(CC(=O)O)(C5)C3)C4)c(=O)c2Cl)cc1C	9	7	8	4	1	13
Cc1ccc(S(=O)(=O)NCCc2cc3ccc(C)cc3[nH]c2=O)cc1	-14	-1	7	-3	27*	14
COc1cccc(-c2nnc(Nc3nc4c(F)cccc4s3)o2)c1	25	9	29*	7	14	-4
O=C(Nc1ccc(NS(=O)(=O)c2ccccc2)cc1)c1ccccc1Cl	6	3	25*	.	6	.
O=C(NC(=S)Nn1cnc2c(cnn2-c2ccccc2)c1=O)c1ccc(Oc2ccccc2)cc1	-1	0	-6	-1	2	31*
Cn1cnc([N+](=O)[O-])c1N=C(N)N	1	7	0	-5	6	-6
CC(N=Cc1cc([N+](=O)[O-])ccc1O)c1ccccc1 (configuration not stated)	13	13	-4	-10	2	-1
COC(=O)c1sc2nc3c(c(-c4cccs4)c2c1N)CCCC3	-8	5	-5	-5	-4	-5
COc1ccc(C(=O)NNC2CC(=O)N(Cc3ccc(Cl)cc3)C2=O)cc1OC (configuration not stated)	5	5	33*	-4	4	0
CC1CCCCC1NC(=O)CSc1nnc(COc2ccc(Cl)cc2)o1 (configuration not stated)	-13	10	-1	8	29*	0
O=c1[nH]c(=S)n(C2CCCCC2)c(O)c1C=NCCN1CCOCC1	4	4	7	-1	29*	-3
COc1ccc(-c2ccc(-c3cc(=O)oc4cc(OC)c(OC)c(OC)c34)cc2)cc1	0	9	3	.	3	.
CCn1c(SCC(=O)NC(=O)NCc2ccco2)nc2sc(C)c(C)c2c1=O	11	2	4	-11	2	28*
CN(C)C1CCN(Cc2cc(COCc3ccccc3)c3cccnc3c2O)C1 (configuration not stated)	6	17	25*	.	5	.
CCc1ccc(NC(=O)c2noc3c2CCCCC3)cc1	-3	10	-3	1	4	-2
Cc1cc(C(=O)CSc2cccc[n+]2[O-])c(C)n1-c1ccc(Br)cc1	.	.	44*	3	.	-4
O=C(Nc1nnc(-c2ccc3c(c2)CCCC3)o1)C1COc2ccccc2O1 (configuration not stated)	3	7	31*	4	0	-5
Cc1cc(Nc2ccccc2)nn1C(=O)c1ccc(Br)cc1	-1	10	11	7	27*	7
CC1(OC(=O)c2cccs2)C(=O)C=C2C=C3CCCN3C=C2C1=O (configuration not stated)	22	11	28*	11	7	5
